Source: PubChem BioAssay (NCI)
This is part of a sample that, as a whole, favours compounds with a hit. Of some 79,000 tested, about 15% had one in any assay. Values without a mark were called inactive. The source made the active and inactive calls. Rule as the data show it: active = growth inhibition above about 70%; inactive = the rest.

Experiments:
[1] = NCI Yeast Anticancer Drug Screen. Data for the rad50 strain (AID 155);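 also: 0% = growth of vehicle-only cultures of the same strain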; settings: S. cerevisiae rad50 strain growth inhibition; at 50.0 µM; active compounds read high
How it was run: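 Genetically altered yeast (DNA repair pathway); compound treatment; growth inhibition vs vehicle ctrl.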

[2] = NCI Yeast Anticancer Drug Screen. Data for the mec2-1 strain (AID 157); settings: S. cerevisiae mec2-1 strain, at 50.0 µM, active compounds read high
How it was run: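 Test agents were screened against the mec2-1 yeast strain, with defined DNA repair or cell cycle alteration. Growth was scored as inhibition against vehicle-only controls.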

[3] = NCI Yeast Anticancer Drug Screen. Data for the sgs1 mgt1 strain (AID 161);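 also: 0% = growth of cultures given vehicle only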; settings: S. cerevisiae sgs1 mgt1 strain, at 50.0 µM, active compounds read high
How it was run: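 Read-out: growth inhibition vs vehicle controls. Cells: mutant yeast strain deficient in DNA damage repair.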

[4] = NCI Yeast Anticancer Drug Screen. Data for the cln2 rad14 strain (AID 165);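 also: 0% = growth equal to vehicle treated cultures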; settings: S. cerevisiae cln2 rad14 strain, at 50.0 µM, active compounds read high
How it was run: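 Growth of compound-exposed yeast (cln2 rad14 genotype) measured and expressed as inhibition relative to vehicle.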

[5] = NCI Yeast Anticancer Drug Screen. Data for the bub3 strain (AID 167); settings: S. cerevisiae bub3 mutant strain, at 50.0 µM, active compounds read high
How it was run: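 Yeast carrying a defined mutation is treated with each compound, and growth is compared with that of vehicle-exposed cells to give inhibition.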

[6] = NCI Yeast Anticancer Drug Screen. Data for the mlh1 rad18 strain (AID 175); settings: S. cerevisiae mlh1 rad18 strain growth inhibition; at 50.0 µM; active compounds read high
How it was run: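 In this whole-cell yeast screen, a strain with altered DNA damage repair is challenged with compound, and its growth is measured against matched vehicle-treated controls.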

| Compound | growth inhibition [1] | growth inhibition [2] | growth inhibition [3] | growth inhibition [4] | growth inhibition [5] | growth inhibition [6] |
| --- | --- | --- | --- | --- | --- | --- |
| CCC(O)(c1ccc(O)cc1)C(O)(CC)c1ccc(O)cc1 (stereo unspecified) | 1.4% | -12.8% | -0.2% | 5.55% | 17.4% | -14.4% |
| Cn1cnc2c(=O)[nH]cnc21 | 12.9% | -12.7% | -2.4% | -4.8% | 14.7% | -8.5% |
| C=CCc1ccc(OC(=O)Nc2ccc(S(=O)(=O)NC3CCCCC3)cc2)c(OC)c1 | 33.7% | 8.85% | 44.7% | 33.1% | 11.8% | 44.4% |
| O=C(Cc1ccccc1)NN1C(=O)C(Cl)C1c1cc(Br)ccc1O (stereo unspecified) | 21% | 30.1% | 29.6% | -20.6% | 25.2% | 15.6% |
| N#C/C(=C\c1ccccc1Cl)C(N)=S | 10.6% | 11.2% | 1.15% | 8% | -27.4% | 6.05% |
| CCc1c(C)c2cc(N)ccc2[nH]c1=O | -8.05% | 24.1% | -3.7% | -23.7% | -9.9% | 6.45% |
| O=C(O)CCSC1=NCCN1 | -32.8% | -44% | -26.1% | 16.6% | -42.9% | -10.6% |
| CCOC(=O)C1CC1c1c(C)c2cc3[nH]c(cc4nc(cc5nc(cc1[nH]2)C(C)=C5CCC(=O)OC)C(CCC(=O)OC)=C4C)c(C)c3C1CC1C(=O)OCC (stereo unspecified) | -7.25% | 36.5% | 29.5% | -19.4% | -6.15% | 39.2% |
| CCN(CC)c1nc(NNS(=O)(=O)c2ccccc2)nc(N(CC)CC)n1 | -3.6% | -5.2% | 4.3% | -13.1% | -4.3% | 11% |
| O=C(CCc1cc(-c2ccc(F)cc2)n[nH]1)N(Cc1ccccc1)Cc1ccccc1 | -20.1% | 11.2% | -27.8% | 2.25% | -20.2% | -9% |
| CC(=O)N(CCC(C)C)c1ccccc1 | 10.6% | 11.6% | -0.75% | -43.9% | -6.45% | -6.85% |
| COc1cc(C(C)c2cc3c(cc2O)OCO3)cc(OC)c1OC (stereo unspecified) | -31.2% | -26.1% | -15.6% | 8.5% | 26.8% | -16.4% |
| O=C1N=C(C=c2ccc(=Cc3[nH]c(=O)n(CN4CCCCC4)c3O)cc2)C(=O)N1CN1CCCCC1 | 1.2% | -6.2% | 3.65% | 26.4% | -10.3% | -7.1% |
| Nc1nnc2cc(Br)ccc2n1 | -6% | -2.55% | 17.7% | 14.2% | 19.5% | 4.45% |
| COc1nc(NC2OC(CO)C(O)C(O)C2O)c(C(C)=O)c(=O)[nH]1 (stereo unspecified) | 2.8% | 1.05% | 12.6% | -0.1% | -14.8% | -3.95% |
| COC(OC)c1cccc2c1C1(O)CCC3(CC21)OCCCCO3 (stereo unspecified) | -9.35% | -26.4% | -42.5% | -11.6% | -42.9% | -23.1% |
| Cc1ccc(S(=O)(=O)Oc2cccc(C)c2)cc1 | 1.1% | 17.1% | 23% | -69% | 14.7% | 33.7% |
| CC(C)NC(=O)CCC(=O)O | -14.9% | 21.6% | -17.9% | -5.65% | 12.1% | 0.5% |
| COc1ccc(CCNC(=O)CC(C)=O)cc1 | -49.2% | -40.5% | -42.3% | 11.4% | -38% | -41.8% |
| CC(O)CNC(C)(C)CN (stereo unspecified) | -7.45% | -15.5% | -10.4% | 4.4% | -18.8% | -4% |
| O=c1oc2ccccc2cc1S(=O)(=O)c1ccccc1 | 1.35% | 4.8% | 1.4% | -53.1% | -0.95% | 18.4% |

| Compound | growth inhibition [1] | growth inhibition [2] | growth inhibition [3] | growth inhibition [4] | growth inhibition [5] | growth inhibition [6] |
| --- | --- | --- | --- | --- | --- | --- |
| O=S1(=O)C=C(c2ccccc2)C1 | -8.25% | -2.4% | -19.8% | -33.4% | 4.25% | 8.6% |
| N#C/C(=C\c1cccc(Cl)c1)C(=O)c1ccccc1 | 1.1% | 11.3% | -1.35% | 13.1% | 0.2% | 33.2% |
| COC(CNCCO)c1ccccc1 (stereo unspecified) | 3.1% | -17.6% | -0.45% | -89.2% | -6.15% | -5.45% |
| O=C(O)Cn1ccc(=O)c2cc([N+](=O)[O-])ccc21 | 41% | 15.4% | -11.1% | 12.7% | 24.9% | -49% |
| Cc1c(Br)c(C)[n+]([O-])n1O | 4% | 8.75% | 5.05% | -17% | 26.4% | 0.2% |
| COc1cc(/C=N\NS(=O)(=O)c2ccc(N)cc2)ccc1O | 10.1% | -18.3% | 5.05% | 9.55% | -24.8% | 17.1% |
| CCOC(=O)CCCCCCC(=O)OCC | 19.1% | 5.35% | 5.05% | 1.95% | 1.1% | 23.4% |
| CCc1n[nH]c(=O)n1N1C(=O)CCC1=O | 4.25% | 18.4% | -11.7% | 5.4% | -23.8% | 23.2% |
| c1ccc(C(Sc2c[nH]c3ccccc23)(c2ccccc2)c2ccccc2)cc1 (tested in a mixture with another compound) | -20.4% | -11.7% | 9.8% | 1.9% | -38.5% | -25.1% |
| CCOC(=O)c1sc(C(=O)OCC)c(O)c1O | 97% (active) | 95.5% (active) | 97.8% (active) | 58.4% | 95.7% (active) | 97% (active) |
| O=C1CSC(c2ccc(F)cc2)N1c1nncs1 (stereo unspecified) | 5.2% | 3.65% | 9.7% | 3.6% | 31.6% | 7.45% |
| [O-][n+]1cccc(CO)c1 | -17.9% | -47.9% | -25.1% | 6.05% | -15% | -4.35% |
| COC1OC(C(COC(=O)c2ccccc2)OC(=O)c2ccccc2)C(OC(=O)c2ccccc2)C1OS(C)(=O)=O (stereo unspecified) | 5.35% | -2.55% | 28.8% | 28.4% | -0.1% | 11.6% |
| CC(=O)NC1C(OC2C(CO)OC(OCC3OC(n4ccc(N)nc4=O)C(O)C3O)C(NC(C)=O)C2O)OC(CO)C(O)C1O (stereo unspecified) | 31.9% | 48.4% | 2.1% | -16.2% | -3.45% | 89.2% (active) |
| CN(c1ccccc1)c1ccc([N+](=O)[O-])cc1[N+](=O)[O-] | 7.4% | -1.3% | -8% | 3.25% | 0.8% | -11.9% |
| CC1(SCC(N)C(=O)O)CC(=O)NC1=O (stereo unspecified) | -40.5% | -33.1% | -64.5% | -36.8% | -39.2% | -40.1% |
| CCCCC(C(=O)O)C1CCCCC1 (stereo unspecified) | -12.3% | 17.4% | 23.4% | -11.9% | -12.2% | -1% |
| NNC(=O)N/N=C1\C(=O)N(c2ccc(Cl)c(Cl)c2)C(=O)C(=O)C1c1nc2ccccc2s1 (stereo unspecified) | 41.4% | 5.95% | 26.9% | 13.3% | 0% | 26.4% |
| CS(=O)(=O)OC1COCC1OS(C)(=O)=O (stereo unspecified) | 8% | 6.15% | 9.05% | -0.8% | -5.3% | -6.1% |
| CCCCOCCOCCO | -18.2% | -21.6% | -15.7% | -14.7% | 1.45% | 1.5% |
